Results on seven compounds are retold here after PubChem BioAssay (Tox21).

Experiment [1] can be described thus: A CellTox Green Cytotoxicity Assay to monitor cytotoxicity in HEK293 cells - 32 hour (AID 1224881). Further: nearly all actives have a fitted effect of over 40% in size. A digest of the protocol: (§1)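 Fluorescence from a DNA-binding dye excluded by viable cells was measured repeatedly in the same HEK293 wells (600 cells/well) during continuous compound exposure at 37 C. Each assay gives one read point: 0, 8, 16, 24, 32 or 40 h.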

Experiment [2] can be described thus: A CellTox Green Cytotoxicity Assay to monitor cytotoxicity in HepG2 cells - 0 hour (AID 1224882). Further: nearly all actives have a fitted effect of over 35% in size. The gist of the method:
(§2)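 Real-time cytotoxicity: fluorescence of a cell-impermeant cyanine dye binding DNA of dead HepG2 cells, measured repeatedly (0–40 h) during compound exposure at 37 C. Cells seeded 600/well with reagent, dosed after 5 h.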

Experiment [3] can be described thus: A CellTox Green Cytotoxicity Assay to monitor cytotoxicity in HepG2 cells - 32 hour (AID 1224883). Further: nearly all actives have a fitted effect of over 50% in size. A digest of the protocol: as §2
Experiment [4] in a line: A CellTox Green Cytotoxicity Assay to monitor cytotoxicity in HEK293 cells - 8 hour (AID 1224884). Further: nearly all actives have a fitted effect of over 35% in size. A digest of the protocol:
as §1

Experiment [5] can be described thus: qHTS RealTime-Glo MT Cell Viability Assay in HepG2 cells - 16 hour (AID 1224885). Further: nearly all actives have a fitted effect of over 50% in size. A digest of the protocol: (§3)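 Tox21 10K library screened in qHTS format on HepG2 cells carrying RealTime-Glo reagents. Compounds were added after a 5 h preincubation, and the luminescent signal from continuous culture was measured repeatedly during 40 h treatment.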
In general terms: qHTS replaces the single test concentration by a dilution series.

The nature of experiment [6]: qHTS RealTime-Glo MT Cell Viability Assay in HEK293 cells - 24 hour (AID 1224886). Further: top concentration of the series differs between compounds; nearly all actives have a fitted effect of over 50% in size. A digest of the protocol:
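Luminescence generated by NanoLuc from substrate produced by living HEK293 cells served as the viability signal. Each value reflects the reading at its stated time point during continuous 40 h compound exposure at 37 C.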

Experiment [7] is described as follows: A CellTox Green Cytotoxicity Assay to monitor cytotoxicity in HEK293 cells - 16 hour (AID 1224888). Further: nearly all actives have a fitted effect of over 35% in size. The gist of the method:
as §1

A short description of experiment [8]: qHTS RealTime-Glo MT Cell Viability Assay in HepG2 cells - 0 hour (AID 1224889). Further: nearly all actives have a fitted effect of over 50% in size. The gist of the method: as §3
A short description of experiment [9]: A CellTox Green Cytotoxicity Assay to monitor cytotoxicity in HepG2 cells - 8 hour (AID 1224890). Further: nearly all actives have a fitted effect of over 45% in size. A digest of the protocol: as §2
Experiment [10] can be described thus: qHTS assay to identify small molecule antagonists of the estrogen receptor alpha (ER-alpha) signaling pathway using the BG1 cell line in the presence of 0.1 nM 17-beta-estradiol - cell viability counter screen (AID 1259241). Further: nearly all actives have a fitted effect of over 40% in size. The gist of the method:
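VM7Luc4E2, 4,000 cells/well, phenol red-free medium + 10% charcoal-stripped FBS; 24 hr plating; cpd + 0.1 nM E2 final, 22 hr 37C/5% CO2; CellTiter-Fluor 30 min, fluorescence.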

Experiment [11] can be described thus: qHTS assay to identify small molecule antagonists of the androgen receptor (AR) signaling pathway using the MDA cell line in the presence of 0.5 nM R1881 - cell viability counter screen (AID 1259242). Further: nearly all actives have a fitted effect of over 45% in size. The gist of the method:
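Live-cell protease activity was measured by CellTiter-Fluor fluorescence after 30 min. Before that, MDA-kb2 MMTV-luciferase cells had 16 hr at 37C without CO2, exposed to test compounds and 0.5 nM R1881 final.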

The target in experiment [12] is Estrogen receptor (Homo sapiens) (UniProt P03372). In words: qHTS assay to identify small molecule antagonists of the estrogen receptor alpha (ER-alpha) signaling pathway using the BG1 cell line in the presence of 0.1 nM 17-beta-estradiol (AID 1259244). Further: nearly all actives have a fitted effect of over 50% in size. The gist of the method:
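Luciferase luminescence (ONE-Glo, 30 min at room temperature) was read after 22 hr at 37C exposure to compounds plus 17beta-estradiol at 0.1 nM final. Cells were VM7Luc4E2 with endogenous ER-alpha and an ERE-driven luciferase, pre-cultured 5 days in hormone-depleted medium.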

The nature of experiment [13]: qHTS assay to identify small molecule HDAC inhibitors (AID 1259364). Further: top concentration of the series differs between compounds; nearly all actives have a fitted effect of over 45% in size. The gist of the method:
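Luminescence read after 30 min room-temperature HDAC-Glo incubation measures cellular class I/II HDAC activity. Compounds were applied for 2 hr at 37 C to HCT-116 wild-type cells seeded the day before.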

A short description of experiment [14]: qHTS assay to identify small molecule HDAC inhibitors - cell viability counter screen (AID 1259365). A digest of the protocol: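 Luminescence from CellTiter-Glo, developed 30min at room temperature, reports viability of wild-type HCT-116 cells treated 2hr with compounds at 37 C and 5% CO2 after overnight plating.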
Experiment [15] is described as follows: qHTS assay to identify small molecule agonists of the sonic hedgehog signaling (Shh) pathway - cell viability counter screen (AID 1259366). Further: nearly all actives have a fitted effect of over 50% in size. Further: potency means the concentration at half of the fitted maximal effect. A digest of the protocol: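 Cytotoxicity counter screen run in the same wells as the Shh reporter assay. NIH/3T3 cells carrying a Gli1 response element–driven luciferase were treated with DMSO-dissolved compounds for 24hr, and live-cell protease activity was measured with CellTiter-Fluor.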

Experiment [16] is described as follows: qHTS assay to identify small molecule antagonists of the sonic hedgehog signaling (Shh) pathway - cell viability counter screen (AID 1259367). Further: nearly all actives have a fitted effect of over 55% in size. Further: potency means the concentration at half of the fitted maximal effect. The gist of the method: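 Viability was read by CellTiter-Fluor fluorescence in the same wells, reagent added 23 hr into compound treatment and incubated 1 hr at 37C. The 3T3 Gli1-Luc reporter cells (2,000/well) received conditioned medium after compound and ran 24 hr.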

A short description of experiment [17]: qHTS assay to identify small molecule phospholipidosis (PLD) inducers (AID 1259344; active means well fitted curve in the direction sought with a large enough effect; an effect the other way counts as inactive or inconclusive). A digest of the protocol: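 Phospholipid accumulation was scored by imaging: fixed, Hoechst-counterstained HepG2 cells stained with LipidTOX Red after 24 h compound exposure at 37 C. Read-outs were pit count and pit intensity per well or per cell, with amiodarone and DMSO controls.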

Experiment [18] is described as follows: qHTS RealTime-Glo MT Cell Viability Assay in HEK293 cells - 8 hour (AID 1224887). A digest of the protocol: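 Luminescence, which tracks viable cell number through reduction of the prosubstrate to a NanoLuc substrate, was read over continuous 37 C culture. Cells (600/well) were premixed with reagent and rested 5 h before 23 nL of compound in DMSO was pinned.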

Records with an inconclusive call do not appear. Some structures have more than one record in an assay (separate samples or runs), and their calls can disagree. Calls of active or inactive are those of the source. Unless noted, the call rests on the fitted dose curve; in most records, active means well fitted curve in the direction sought with a large enough effect in the repeat runs; inconclusive means weak or mixed curves; inactive means no such curve, though single readings can be large; an effect the other way counts as inactive or inconclusive.

Estrogen receptor (Homo sapiens), sequence (P03372 whole entry, looked up): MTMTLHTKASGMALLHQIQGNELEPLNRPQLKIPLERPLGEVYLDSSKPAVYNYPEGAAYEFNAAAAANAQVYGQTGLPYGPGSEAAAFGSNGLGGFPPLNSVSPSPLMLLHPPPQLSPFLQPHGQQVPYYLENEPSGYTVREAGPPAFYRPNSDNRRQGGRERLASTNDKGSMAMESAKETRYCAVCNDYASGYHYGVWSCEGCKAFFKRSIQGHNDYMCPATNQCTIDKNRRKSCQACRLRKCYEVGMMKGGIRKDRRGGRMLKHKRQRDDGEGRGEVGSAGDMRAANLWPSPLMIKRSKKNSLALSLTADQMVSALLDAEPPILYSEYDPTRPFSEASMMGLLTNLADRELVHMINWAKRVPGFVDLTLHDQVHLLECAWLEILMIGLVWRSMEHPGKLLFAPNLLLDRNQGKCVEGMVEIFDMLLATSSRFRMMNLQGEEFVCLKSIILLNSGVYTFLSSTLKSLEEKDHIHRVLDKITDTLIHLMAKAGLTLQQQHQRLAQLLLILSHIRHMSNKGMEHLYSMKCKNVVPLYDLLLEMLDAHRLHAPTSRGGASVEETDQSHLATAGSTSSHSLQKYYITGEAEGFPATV

With `CCC=O`, the Potency entry in [1], in experiment [2], in experiment [3], in [4], in [5] and in experiment [6] was “inactive” each time. Further, the Potency result in [7], in [8], in experiment [9], in experiment [11], in [13] and in [15] was “inactive” throughout. Further, the Potency entry in experiment [16] is “inactive”. Also, the outcome in [10], in [12] and in [14] was inactive.

As to `O=C(O)c1ccccc1OP(=O)(O)O`, the Potency entry in [1], in experiment [2], in experiment [4], in [5], in [6] and in experiment [7] was “inactive” in each case. Also, the Potency entry in experiment [8], in [9], in [11], in experiment [17], in experiment [13] and in experiment [15] was “inactive” each time. For the same compound, in experiment [16], the Potency result is “inactive”. Also, the outcome in [10], in [12] and in experiment [14] was inactive.

For `C=CCS(=O)(=O)O`, the Potency result in experiment [1], in experiment [2], in experiment [3], in experiment [4], in [5] and in [6] was “inactive” each time. Also, the Potency entry in experiment [18], in experiment [8], in experiment [9], in experiment [11], in experiment [13] and in [15] was “inactive” in each case. Also, the Potency entry in [16] is “inactive”. In addition, the result in [10], in experiment [12] and in experiment [14] was inactive.

Take `CC(C)(C)c1nnc(NS(=O)(=O)c2ccccc2)s1`: the Potency result in experiment [1], in experiment [2], in experiment [3], in experiment [4], in [5] and in experiment [18] was “inactive” each time. In addition, the Potency result in experiment [7], in experiment [9], in experiment [11], in experiment [17], in [13] and in experiment [15] was “inactive” in each case. Also, the Potency entry in experiment [16] is “inactive”. For the same compound, the outcome in [10], in experiment [12] and in experiment [14] was inactive.

`FC(F)OC(Cl)C(F)(F)F` (centres undefined): the Potency result in [1], in [2], in [3], in experiment [4], in experiment [5] and in experiment [6] was “inactive” throughout. In addition, the Potency entry in experiment [18], in [8], in experiment [9], in [11], in experiment [17] and in experiment [13] was “inactive” each time. Besides, the Potency result in experiment [15] and in [16] was “inactive” in each case. For the same compound, the result in experiment [10] and in experiment [14] was inactive.

Regarding `Cc1ccc(Cl)cc1Cl`, the Potency entry in [1], in [2], in experiment [3], in experiment [4], in experiment [5] and in experiment [6] was “inactive” throughout. Also, the Potency entry in experiment [18], in experiment [7], in experiment [9], in experiment [11], in experiment [13] and in [15] was “inactive” in each case. The Potency entry in experiment [16] is “inactive”. In addition, the outcome in [10], in [12] and in experiment [14] was inactive.

In the case of `COC(=O)C1=C(C)NC(C)=C(C(=O)OC)C1c1ccccc1[N+](=O)[O-]`, the Potency entry in experiment [1], in [2], in experiment [3], in experiment [4], in experiment [6] and in experiment [9] was “inactive” throughout. The Potency entry in experiment [11] and in [13] was “inactive” throughout. The result in experiment [10], in experiment [12] and in experiment [14] was inactive. The Potency is 27.3 µM (active) in experiment [15]; 30.7 µM (active) and inactive in experiment [16].
